# “And” between values parts separate entries of the source, which are not always exact repeats. Equal entries are not always repeated. Records with an inconclusive call do not appear. Where a structure was tested more than once in an assay, its records may differ in their call. The source made the active and inactive calls. The calls were made as follows: active = hit-call score of the fitted dose curve at least 0.9, where 1 is the maximum; inconclusive = response in the unintended direction; inactive = score below 0.9.
# Biological target: Cellular tumor antigen p53 (Homo sapiens) (UniProt P04637)
# Assay: TOX21_p53_BLA_p3_ratio: Tox21 HCT-116 p53 Agonism Beta-lactamase Assay, Ratio, Phase 3 (AID 2283596)
# Outline: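 HCT116 p53-bla cells (4000/well) given compound in DMSO (217-fold dilution) after 5 h, incubated 16 h at 37C. CCF4-AM substrate 2 h at room temperature; 460/530 nm emission ratio, gain fitted against DMSO.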
# Cellular tumor antigen p53 (Homo sapiens), sequence (P04637 whole entry, looked up): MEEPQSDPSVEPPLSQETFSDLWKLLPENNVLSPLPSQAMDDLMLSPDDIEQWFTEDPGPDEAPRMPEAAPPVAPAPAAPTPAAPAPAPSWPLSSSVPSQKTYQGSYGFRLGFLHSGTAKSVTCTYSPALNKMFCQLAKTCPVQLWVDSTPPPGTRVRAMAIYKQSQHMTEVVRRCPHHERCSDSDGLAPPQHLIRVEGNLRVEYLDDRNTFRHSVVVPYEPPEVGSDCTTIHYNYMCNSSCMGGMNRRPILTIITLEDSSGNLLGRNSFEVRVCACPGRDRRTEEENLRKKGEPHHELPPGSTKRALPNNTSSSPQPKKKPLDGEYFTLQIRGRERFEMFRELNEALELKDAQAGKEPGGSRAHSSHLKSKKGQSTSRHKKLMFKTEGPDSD
SMILES,outcome,AC50
CC(=O)CC(C)C,inactive,–
CCCCCCOC(=O)c1ccc(O)cc1,inactive,86 µM (active)
CN(C)c1ccc(C(=C2C=CC(=[N+](C)C)C=C2)c2ccccc2)cc1,inactive,15.1 µM (active)
CC(C)(C)c1ccc(O)c(O)c1,inactive,–
NC(=NCCCCCCN=C(N)/N=C(\N)Nc1ccc(Cl)cc1)/N=C(\N)Nc1ccc(Cl)cc1,inactive,72.6 µM (active) [middle of 4 runs]
O=C1OC(=O)c2cc(-c3ccc4c(c3)C(=O)OC4=O)ccc21,inactive,–
CCOCCOCC,inactive,–
Nc1ccc(O)c(C(=O)O)c1,inactive,–
O=S(=O)(O)c1ccc2cc(O)ccc2c1,inactive,–
CC1=CC(=O)c2ccccc2C1=O,–,29.7 µM (active) and 41.4 µM (active)
O=C(Nc1ccc(Cl)c(Cl)c1)c1cc(Cl)cc(Cl)c1O,–,0.434 µM (active)
Cc1cc(=O)oc2cc(O)ccc12,inactive,–
C[C@]12CC[C@@H]3c4ccc(O)cc4CC[C@H]3[C@@H]1CC[C@@H]2OC(=O)CCC1CCCC1,inactive,–
Cc1ccccc1C(OCCN(C)C)c1ccccc1 (stereo not given),inactive,–
CCCCCCCCCCCCCCCCCC[N+](C)(C)Cc1ccccc1,–,60.6 µM (active)
CCC(=O)C=Cc1ccc(OC)cc1,inactive,–
CCCCCCc1ccc(N)cc1,inactive,–
C[C@]12CC[C@@H]3c4ccc(O)cc4CC[C@H]3[C@@H]1C[C@@H](O)[C@@H]2O,inactive,–
CCCCCCCCCC=CCC1CC(=O)OC1=O (stereo not given),inactive,–
CNNCc1ccc(C(=O)NC(C)C)cc1,inactive,–
COCN(COC)c1nc(N(COC)COC)nc(N(COC)COC)n1,inactive,–
CC(=O)Nc1ccc(S(N)(=O)=O)cc1,inactive,–
CCCCCC(C)OC(=O)COc1ccc(Cl)c2cccnc12 (stereo not given),inactive,–
COc1ccccc1NC(=O)c1cc2ccccc2cc1O,inactive,–
O=C(NO)c1ccccc1,inactive,–
O=C1c2ccccc2C(=O)c2c(O)c(O)cc(O)c21,inactive,–
O=C1OC2(c3ccccc31)c1cc(I)c(O)c(I)c1Oc1c2cc(I)c(O)c1I,inactive,87.3 µM (active)
Oc1ccc(Cc2ccccc2O)cc1,inactive,–
CCOC(C)=O,inactive,–

# Test system: not listed separately
# Assay: TOX21_p53_BLA_p4_viability: Viability Assessment in the Tox21 HCT-116 p53 Agonism Beta-lactamase Assay, Phase 4 (AID 2283597);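 also: hits lower the luminescence signal meaning cytotoxicity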
# Outline: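 HCT-116 p53-bla cells, 4000/well, dosed after 5 h attachment and incubated 16 h at 37 °C, 5% CO2. Viability from CellTiter-Glo ATP luminescence after 30 min at room temperature, taken after the beta-lactamase read; loss of signal indicates cytotoxicity.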
SMILES,outcome,AC50
CC(=O)CC(C)C,inactive,–
CCCCCCOC(=O)c1ccc(O)cc1,–,43.2 µM (active) and 64.2 µM (active)
CN(C)c1ccc(C(=C2C=CC(=[N+](C)C)C=C2)c2ccccc2)cc1,–,1.36 µM (active) and 23 µM (active)
CC(C)(C)c1ccc(O)c(O)c1,inactive,–
O=C1OC(=O)c2cc(-c3ccc4c(c3)C(=O)OC4=O)ccc21,inactive,–
CCOCCOCC,inactive,–
Nc1ccc(O)c(C(=O)O)c1,inactive,–
O=S(=O)(O)c1ccc2cc(O)ccc2c1,inactive,–
CC1=CC(=O)c2ccccc2C1=O,inactive,72.7 µM (active)
O=C(Nc1ccc(Cl)c(Cl)c1)c1cc(Cl)cc(Cl)c1O,–,0.671 µM (active)
Cc1cc(=O)oc2cc(O)ccc12,inactive,–
C[C@]12CC[C@@H]3c4ccc(O)cc4CC[C@H]3[C@@H]1CC[C@@H]2OC(=O)CCC1CCCC1,inactive,–
Cc1ccccc1C(OCCN(C)C)c1ccccc1 (stereo not given),inactive,–
CCCCCCCCCCCCCCCCCC[N+](C)(C)Cc1ccccc1,–,38.1 µM (active)
CCC(=O)C=Cc1ccc(OC)cc1,inactive,–
CCCCCCc1ccc(N)cc1,inactive,–
C[C@]12CC[C@@H]3c4ccc(O)cc4CC[C@H]3[C@@H]1C[C@@H](O)[C@@H]2O,inactive,–
CCCCCCCCCC=CCC1CC(=O)OC1=O (stereo not given),inactive,–
CNNCc1ccc(C(=O)NC(C)C)cc1,inactive,–
COCN(COC)c1nc(N(COC)COC)nc(N(COC)COC)n1,inactive,–
CCCCCC(C)OC(=O)COc1ccc(Cl)c2cccnc12 (stereo not given),inactive,–
COc1ccccc1NC(=O)c1cc2ccccc2cc1O,inactive,–
O=C(NO)c1ccccc1,inactive,–
O=C1c2ccccc2C(=O)c2c(O)c(O)cc(O)c21,inactive,–
O=C1OC2(c3ccccc31)c1cc(I)c(O)c(I)c1Oc1c2cc(I)c(O)c1I,inactive,58.1 µM (active)
Oc1ccc(Cc2ccccc2O)cc1,inactive,–
CCOC(C)=O,inactive,–

# Biological target: Cellular tumor antigen p53 (Homo sapiens) (UniProt P04637)
# Assay: TOX21_p53_BLA_p5_ratio: Tox21 HCT-116 p53 Agonism Beta-lactamase Assay, Ratio, Phase 5 (AID 2283599)
# Outline: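 HCT-116 p53-bla cells (4000/well) plated 5 h, dosed with compound (217-fold DMSO dilution) for 16 h at 37 C; CCF4-AM substrate 2 h at room temperature. Activity is the 460/530 nm emission ratio (405 nm excitation), fitted in gain-of-signal direction versus DMSO.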
SMILES,outcome,AC50
CC(=O)CC(C)C,inactive,–
CCCCCCOC(=O)c1ccc(O)cc1,–,70.6 µM (active) and 76.8 µM (active)
CN(C)c1ccc(C(=C2C=CC(=[N+](C)C)C=C2)c2ccccc2)cc1,inactive,19.2 µM (active)
CC(C)(C)c1ccc(O)c(O)c1,inactive,–
NC(=NCCCCCCN=C(N)/N=C(\N)Nc1ccc(Cl)cc1)/N=C(\N)Nc1ccc(Cl)cc1,inactive,79.6 µM (active) [middle of 4 runs]
O=C1OC(=O)c2cc(-c3ccc4c(c3)C(=O)OC4=O)ccc21,inactive,–
CCOCCOCC,inactive,–
Nc1ccc(O)c(C(=O)O)c1,inactive,71.9 µM (active)
O=S(=O)(O)c1ccc2cc(O)ccc2c1,inactive,–
CC1=CC(=O)c2ccccc2C1=O,inactive,40.7 µM (active)
O=C(Nc1ccc(Cl)c(Cl)c1)c1cc(Cl)cc(Cl)c1O,–,1.45 µM (active)
Cc1cc(=O)oc2cc(O)ccc12,inactive,65 µM (active) and 38.4 µM (active)
C[C@]12CC[C@@H]3c4ccc(O)cc4CC[C@H]3[C@@H]1CC[C@@H]2OC(=O)CCC1CCCC1,inactive,–
CCCCCCCCCCCCCCCCCC[N+](C)(C)Cc1ccccc1,inactive,–
CCC(=O)C=Cc1ccc(OC)cc1,inactive,–
CCCCCCc1ccc(N)cc1,inactive,–
C[C@]12CC[C@@H]3c4ccc(O)cc4CC[C@H]3[C@@H]1C[C@@H](O)[C@@H]2O,inactive,–
CCCCCCCCCC=CCC1CC(=O)OC1=O (stereo not given),inactive,–
CNNCc1ccc(C(=O)NC(C)C)cc1,inactive,–
COCN(COC)c1nc(N(COC)COC)nc(N(COC)COC)n1,inactive,–
CCCCCC(C)OC(=O)COc1ccc(Cl)c2cccnc12 (stereo not given),inactive,–
COc1ccccc1NC(=O)c1cc2ccccc2cc1O,inactive,–
O=C(NO)c1ccccc1,inactive,–
O=C1c2ccccc2C(=O)c2c(O)c(O)cc(O)c21,inactive,–
O=C1OC2(c3ccccc31)c1cc(I)c(O)c(I)c1Oc1c2cc(I)c(O)c1I,inactive,83 µM (active)
Oc1ccc(Cc2ccccc2O)cc1,inactive,–
CCOC(C)=O,inactive,–
